Only some compounds are listed: those with a hit (about 2.8% of all), similar ones and a draw of the others.
PAFAH1B2 FP inh: blocks human PAF acetylhydrolase 1b catalytic subunit 2; P68402; recombinant PAFAH1B2, FP-rhodamine activity probe, fluorescence polarization; inhibition, % at 3.39 µM; hit rate 1.2% among 340,000; AID 492953;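 active = inhibition above the mean of all tested compounds plus 3 SD, cut at about 24% in these data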;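 also: 0% = enzyme with DMSO and 100% = wells lacking PAFAH1B2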
Target sequence (P68402 whole entry, looked up): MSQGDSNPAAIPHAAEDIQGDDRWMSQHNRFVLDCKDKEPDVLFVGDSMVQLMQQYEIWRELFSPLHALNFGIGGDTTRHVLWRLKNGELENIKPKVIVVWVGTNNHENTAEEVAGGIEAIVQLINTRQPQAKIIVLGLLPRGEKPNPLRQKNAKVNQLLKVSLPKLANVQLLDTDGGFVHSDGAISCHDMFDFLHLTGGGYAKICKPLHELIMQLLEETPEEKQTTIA
Fam108B counter: counter-screen for RBBP9 inhibitors: inhibitors of mouse Fam108B | recombinant Fam108B, FP-Rh probe fluorescence polarization | inhibition, % at 9.51 µM | hit rate 0.33% among 300,000 | AID 1947;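 active = inhibition above the screen mean inhibition plus 3 SD, computed separately per campaign, cut at about 18% in these data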;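 also: inhibitors lower polarization as less probe binds the enzyme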
PAFAH1B3 inh: inhibitors of human PAFAH1B3; recombinant PAFAH1B3, FP-rhodamine probe, fluorescence polarization; inhibition, % at 3.39 µM; hit rate 0.28% among 340,000;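 active = inhibition above the screen-wide average of all tested compounds plus 3 SD, cut at about 25% in these data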;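 also: 0% = enzyme with DMSO only and 100% = wells lacking PAFAH1B3 protein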
PAFAH2 inh: PAFAH2 (human) inhibition; Q99487; recombinant PAFAH2, FP-rhodamine activity probe, fluorescence polarization; inhibition, % at 3.39 µM; hit rate 0.99% among 340,000; AID 492956;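 active = inhibition above the mean over all tested compounds plus 3 SD, cut at about 30% in these data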;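 also: inhibitors block probe labeling of enzyme so polarization drops; 0% = enzyme with DMSO and 100% = wells lacking PAFAH2 protein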
pPAFAH FP inh: pPAFAH (human) enzyme inhibition; inhibition, % at 3.39 µM; hit rate 1.5% among 330,000; AID 463082; Q13093; recombinant pPAFAH, FP-rhodamine probe fluorescence polarization;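 active = inhibition above the mean inhibition across the screen plus 3 SD, cut at about 25% in these data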;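 also: inhibitors block binding of the rhodamine activity-based probe so polarization drops; 0% = enzyme with DMSO and 100% = wells lacking pPAFAH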
Target sequence (Q13093 whole entry, looked up): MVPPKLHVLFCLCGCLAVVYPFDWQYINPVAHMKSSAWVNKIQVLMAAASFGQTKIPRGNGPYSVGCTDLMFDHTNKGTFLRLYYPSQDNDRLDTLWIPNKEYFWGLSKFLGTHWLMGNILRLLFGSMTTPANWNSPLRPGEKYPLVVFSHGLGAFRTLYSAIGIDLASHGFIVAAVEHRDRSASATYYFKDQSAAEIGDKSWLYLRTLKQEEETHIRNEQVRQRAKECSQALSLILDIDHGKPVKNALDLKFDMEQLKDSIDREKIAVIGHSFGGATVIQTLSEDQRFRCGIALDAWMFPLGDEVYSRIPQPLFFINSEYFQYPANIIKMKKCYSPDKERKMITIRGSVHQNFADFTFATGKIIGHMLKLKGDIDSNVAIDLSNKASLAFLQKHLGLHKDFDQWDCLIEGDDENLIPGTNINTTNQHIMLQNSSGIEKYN
PME-1 inh: blocks human protein phosphatase methylesterase 1; hit rate 0.53% among 320,000; recombinant PME-1, FP-Rh probe fluorescence polarization; inhibition, % at 5.9 µM; AID 2130;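 active = inhibition above the campaign mean of all compounds plus 3 SD, cut at about 26% in these data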;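 also: competitive labeling of PME-1 active site by serine hydrolase directed probe; 0% = PME-1 with DMSO and 100% = wells lacking PME-1 enzyme; inhibitors block probe labeling so polarization falls and inhibition rises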
PAFAH2 FP conf: PAFAH2 (human) inhibition, confirmed; hit rate 65% among 2,300; recombinant PAFAH2, FP-rhodamine activity probe, fluorescence polarization; shares compounds with PAFAH2 inh; AID 493030; inhibition, % at 3.39 µM;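 active = mean inhibition over three repeats above a set limit taken from the earlier primary screen, cut at about 30% in these data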;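 also: inhibitor blocks binding of rhodamine activity probe so polarization falls; 0% = enzyme with DMSO and 100% = wells lacking PAFAH2 protein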
Active calls of the source: *; . = no result shown.

SMILES | PAFAH1B2 FP inh | Fam108B counter | PAFAH1B3 inh | PAFAH2 inh | pPAFAH FP inh | PME-1 inh | PAFAH2 FP conf
CC(=O)Nc1ccc(NC(=O)CCC(=O)OCC(=O)c2ccc(F)cc2)cc1 | 2 | 2 | 12 | -2 | 0 | -4 | .
O=C(CCN1C(=O)/C(=C/c2ccc(F)cc2)SC1=S)Nc1cc([N+](=O)[O-])ccc1O | 6 | 11 | 8 | 65* | 5 | 3 | 69*
CN1CCC(N(C)C(=O)c2ccc(Cl)c(S(=O)(=O)N3CCc4ccccc43)c2)CC1 | 8 | . | 9 | 6 | 4 | . | .
O=C(CCC(=O)N1CCCC1)Nc1ccc(Cl)c(Cl)c1 | -6 | 4 | 3 | 54* | 23 | 6 | 57*
CCN(C(=O)COC(=O)c1cc([N+](=O)[O-])ccc1N1CCOCC1)C1CCCCC1 | 14 | 2 | 5 | -1 | -3 | 2 | .
N#Cc1ccc(OCC(=O)N/N=C(\CCC(=O)O)c2cccs2)cc1 | 4 | 1 | 7 | 4 | 3 | -8 | .
CCN(CC)S(=O)(=O)c1ccc(O)c(C(=O)OCC(=O)NC23CC4CC(CC(C4)C2)C3)c1 | 14 | . | 2 | 77* | 5 | . | 68*
CCC(CC)C(=O)OCC(=O)NC12CC3CC(CC(C3)C1)C2 | 10 | -4 | 9 | 64* | 4 | 4 | 43*
CCCc1cc(=O)n2[nH]c(C)cc2n1 | 2 | 0 | 4 | 2 | -1 | -8 | .
Cc1ccc(NC(=O)COC(=O)c2ccc3c(c2)OCO3)cc1S(=O)(=O)N1CCCCC1 | -3 | -21 | -1 | 69* | 17 | -12 | 63*
O=C(CNC(=O)C12CC3CC(CC(C3)C1)C2)N1CCN(S(=O)(=O)c2cccs2)CC1 | 10 | -2 | 1 | 26 | 2 | 4 | .
O=c1c2c(nc3nc(COc4ccccc4)[nH]n13)CCC2 | 3 | -1 | -1 | 61* | 5 | -3 | 56*
O=C(COC(=O)C1=Cc2ccccc2OC1)NCc1ccccc1 | 2 | 5 | 0 | 31* | 3 | 8 | 23
Cc1ccc(S(=O)(=O)N2CCCCC2)cc1NC(=O)COC(=O)c1ccc(=O)[nH]c1 | -4 | . | 6 | 56* | 3 | 11 | 52*
CSCCC(NC(=O)c1ccc([N+](=O)[O-])cc1Cl)C(=O)OCC(=O)NC1CCCC(C)C1C (configuration not stated) | 8 | -3 | -1 | 33* | 5 | 2 | 21
CC(=O)c1c(C)[nH]c(C(=O)NNC(=O)c2ccc(Br)cc2)c1C | 3 | . | 4 | 3 | 6 | . | .
Cc1nc(C)c(C(=O)OCC(=O)Nc2cccc(C)c2C)s1 | 1 | . | 2 | 66* | 15 | -4 | 51*
O=C(COC(=O)c1cc(S(=O)(=O)NCc2ccccc2)ccc1O)c1cc2ccccc2o1 | 23 | -10 | 5 | 58* | 15 | -2 | 48*
CC(C)C(=O)NS(=O)(=O)c1ccc(N)cc1 | 3 | 5 | 9 | 0 | 4 | 2 | .
O=C(COC(=O)/C=C/c1cccs1)NC1CC1 | 1 | 2 | 4 | 41* | -10 | -12 | 39*
Clc1ccc2c(NCc3ccccn3)ccnc2c1 | 5 | 6 | 1 | 3 | 0 | -8 | .
c1ccc(N2CC3CCc4ccccc4C3=N2)cc1 (configuration not stated) | 8 | 2 | 5 | -4 | 6 | 3 | .
O=C(O)COc1ccc(-c2nc(-c3ccccc3)c(-c3ccccc3)[nH]2)cc1 | 8 | 3 | 10 | 8 | 13 | -1 | .
S=C(NCCCN1CCOCC1)Nc1ccc(N2CCOCC2)cc1 | 10 | 2 | 12 | 42* | 6 | 2 | 4
O=C(COC(=O)c1cccs1)NCCc1ccc(F)cc1 | 1 | . | -1 | 55* | . | . | 49*
SMILES | PAFAH1B2 FP inh | Fam108B counter | PAFAH1B3 inh | PAFAH2 inh | pPAFAH FP inh | PME-1 inh | PAFAH2 FP conf
CCOC(=O)C(NC(=O)Nc1ccc(Cl)cn1)(Oc1ccccc1)C(F)(F)F (configuration not stated) | 3 | -1 | 2 | -4 | 7 | -1 | .
O=C(COC(=O)c1ccc(Cl)nc1)NC1CCCc2ccccc21 (configuration not stated) | 9 | . | 21 | 10 | 5 | . | .
C/C(=C\c1ccccc1)C1Nc2cccc3cccc(c23)N1 | . | . | . | . | 12 | 10 | .
O=c1[nH]c2c(s1)C(c1cccnc1)C1C3CCC(C3)C1S2 (configuration not stated) | 24 | 1 | 10 | 1 | 2 | 7 | .
Cc1ccc(NC(=O)COC(=O)c2sccc2C)cc1S(=O)(=O)N1CCOCC1 | -3 | 0 | 4 | 81* | 1 | 2 | 72*
Cc1ccc(C(=O)OCc2nnc(-c3ccc(Br)cc3)o2)cc1 | 0 | -3 | 8 | 72* | 10 | 9 | 58*
CCOC(=O)c1c(C)[nH]c(C)c1S(=O)(=O)N(C)CC(=O)Nc1ccccc1OC | 4 | 6 | -2 | 5 | 0 | 11 | .
Cc1cc(C)cc(NC(=O)CSc2nc3c(c(=O)[nH]2)CN(Cc2ccc(F)cc2)CC3)c1 | 9 | -8 | 4 | 31* | 6 | -4 | 17
COC(=O)CCC(=O)Oc1ccc(OC(=O)CCC(=O)OC)cc1 | . | 7 | . | . | -5 | -3 | .
CCN(CC)C(=O)CSc1nc2c(sc(=S)n2-c2ccccc2)c(=O)n1-c1ccccc1OC | 0 | . | 3 | 37* | . | . | 25
COc1ccccc1NC(=O)COc1ccc(C(=O)OCC(=O)NC(C)(C)C)cc1OC | 1 | -2 | 5 | 81* | 7 | -5 | 83*
CCc1ccc(CN(C)Cc2nc(COc3ccccc3)no2)nc1 | 0 | 1 | 8 | 30* | 10 | 2 | 13
Cc1ccccc1C(=O)NNC(=S)Nc1cccc(C(F)(F)F)c1 | 5 | -1 | 4 | -2 | 11 | 3 | .
COc1cc(/C=C/C(=O)OCC(=O)Nc2ccc([N+](=O)[O-])cc2)ccc1O | 1 | 4 | 5 | 78* | 6 | 3 | 81*
Cc1cc(C)cc(NC(=O)COC(=O)c2ccc3c(c2)OCCO3)c1 | 1 | . | 5 | 72* | 1 | -6 | 77*
Cc1ccc(S(=O)(=O)Nc2cccc(C(=O)NCC3CCCO3)c2)cc1F (configuration not stated) | 7 | -1 | 1 | 4 | 3 | -4 | .
CCN(CC)S(=O)(=O)c1cccc(C(=O)OCC(=O)C23CC4CC(CC(C4)C2)C3)c1 | 8 | -3 | 0 | 40* | 5 | -5 | 25
CCOc1ccc([C@@H]2CC=C(C(=O)O)[C@H](c3ccc(F)cc3)N2S(=O)(=O)c2ccc(C)cc2)cc1 | 19 | 0 | 7 | -2 | 4 | -7 | .
Cc1cc(C(=O)COC(=O)c2ccc(O)cc2)c(C)n1-c1ccccc1F | -4 | -7 | 11 | 39* | 17 | -20 | 25
Cn1cc(C(=O)C(=O)N2CCCCC2)c2ccccc21 | -3 | . | 4 | -6 | . | . | .
N/C(=N\OC(=O)CCCN1C(=O)c2ccccc2C1=O)c1ccc(Br)cc1 | 16 | 5 | 10 | 3 | 4 | -4 | .
O=C(N/N=C/c1ccc(O)c(O)c1)NC12CC3CC(CC(C3)C1)C2 | 16 | 1 | 1 | 18 | 16 | 1 | .

Bioassay records as filed in PubChem.
